A selection: hits, their analogues and other compounds. The true share with any hit is near 7.3%.
FLuc modulator: inhibits or activates purified firefly luciferase, miR-21 counter-screen; purified FLuc, Km substrates, luminescence inhibition; Potency, µM (doses to about 57.5 µM), without a hit: top-dose activity change, negative = inhibition, most hits filed as inhibitors; 6.9% of 360,000 active;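 also: plate controls were vehicle for no effect and reference inhibitor for full effect; nearly all actives have a fitted effect of over 55% in size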
Target sequence (P08659 whole entry, looked up): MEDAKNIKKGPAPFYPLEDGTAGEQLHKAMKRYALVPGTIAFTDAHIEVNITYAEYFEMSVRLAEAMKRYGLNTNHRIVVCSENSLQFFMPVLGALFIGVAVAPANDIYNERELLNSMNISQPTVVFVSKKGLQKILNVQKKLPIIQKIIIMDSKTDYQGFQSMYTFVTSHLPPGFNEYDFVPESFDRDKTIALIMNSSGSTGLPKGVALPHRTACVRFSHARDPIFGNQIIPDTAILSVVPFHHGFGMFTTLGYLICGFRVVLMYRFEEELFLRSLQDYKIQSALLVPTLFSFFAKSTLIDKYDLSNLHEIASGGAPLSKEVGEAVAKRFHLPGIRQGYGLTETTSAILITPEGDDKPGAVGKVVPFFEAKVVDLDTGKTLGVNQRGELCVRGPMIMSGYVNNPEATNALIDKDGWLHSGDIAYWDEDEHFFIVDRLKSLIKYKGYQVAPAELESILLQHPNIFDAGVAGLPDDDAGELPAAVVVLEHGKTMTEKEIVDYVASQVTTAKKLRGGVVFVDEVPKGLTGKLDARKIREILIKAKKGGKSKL
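Biochemical qHTS of compounds, final roughly 60 µM downward over six points, against 10 nM purified firefly luciferase using Km concentrations of substrates (10 uM D-luciferin, 10 uM ATP) in Tris acetate pH 7.5 buffer; luminescence output.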
SMN2 splice up: SMN2 splice variant enhancement. HEK293 SMN2-luciferase splicing reporter, luminescence, 30-36 h. Potency, µM (doses to about 46.1 µM), without a hit: at the top dose activity change, positive = activation, usual class: activators. 2.8% of 210,000 active; also: % of control where 0% means no effect; nearly all actives have a fitted effect of over 55% in size
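HEK293 cells carry an SMN2 minigene-luciferase reporter in which exon 7 inclusion puts luciferase in frame. Cells were seeded at 2000 cells/well, attached for 10-12 hours, then exposed to compounds for 30-36 hours at 37C before ONE-Glo luminescence.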
NPC1 promoter act: activators of NPC1 promoter. 2.4% of 320,000 active. Huh7 NPC1 promoter luciferase reporter, 24 h. Potency, µM (highest dose often 9.22 µM), without a hit: at the top dose activation, usual class: activators. AID 485313; also: % of control where 0% means no effect; nearly all actives have a fitted effect of over 60% in size
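Cells: Huh7 expressing luciferase under the NPC1 promoter, 1500/well. Seeded 2 h, compound added, incubated 24 h at 37 °C. Luciferase reagent, 10 min ambient, then luminescence.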
Rab9 promoter act: activates the Rab9 promoter. Huh7 Rab9 promoter-luciferase reporter, luminescence, 24 h. Potency, µM (top dose mostly 9.22 µM), for inactives: top-dose activation, negative = inhibition, actives largely listed as activators. 2.8% of 320,000 active. AID 485297; also: % of control where 0% means no effect; nearly all actives have a fitted effect of over 60% in size
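Huh7 reporter line, Rab9 promoter upstream of luciferase. Compound exposure 24 h at 37 °C in reduced-serum medium with 10% FBS. Read-out: luminescence.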
Luc counter: blocks Kinase-Glo luciferase, a counter-screen artifact. Q27757. Kinase-Glo luciferase, ATP luminescence, 8 min. Potency, µM (titrated, usually from 38.3 µM), without a hit: at the top dose activity change, negative = inhibition, actives largely listed as inhibitors. 0.28% of 200,000 active. AID 1379; also: % is scaled to controls: 0 for no effect and ±100 for the full control effect; nearly all actives have a fitted effect of over 60% in size
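Recombinant Kinase-Glo luciferase, 10 uM ATP (linear range), luciferin; imidazole pH 7.2 / KCl / MgCl2 / Tween / BSA buffer; 8 min RT; luminescence.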
ELG1 genotox: genotoxicity induction in ELG1-luciferase HEK293T cells. HEK293T ELG1-luciferase reporter, luminescence, 16 h. Potency, µM (highest dose often 46 µM), for inactives: at the top dose activity change, positive = activation, hits mostly activators. 1.3% of 330,000 active. AID 504466; also: % of control where 0% means no effect; nearly all actives have a fitted effect of over 60% in size
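Reporter readout depends on ELG1 protein level, which increases with genetic stress. After 16 hr compound exposure at 37 °C, luciferase activity was quantified using ONE-Glo.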
* = called active by the depositor; ? = inconclusive; . = no result given; [ ] = remark or other dose. Calls follow the shape of the dose curve; as a rule, active = well fitted curve in the direction sought with a large enough effect; inconclusive = small, poorly fitted or top-dose-only effect, or another doubt; inactive = no such curve, though single readings can be large; an effect the other way counts as inactive or inconclusive. Potency is read from the fitted curve at half-maximal effect.

SMILES | FLuc modulator | SMN2 splice up | NPC1 promoter act | Rab9 promoter act | Luc counter | ELG1 genotox
COC(=O)N1[C@H](C)C=C[C@]1(Cc1ccccc1)C(=O)NCc1ccc(N(C)C)cc1 | . | 13µM* | . | . | -7% | .
CCSc1nsc(NC(=O)Nc2ccc(F)cc2F)n1 | 5.4µM* | . | ? | ? | . | 6%
Cc1cc2c(cc1C)CN(c1ccccc1)C2 | 0.67µM* | . | 1.1µM* | 1µM* | . | 2.3µM*
O=C(CSc1ccc(C(F)(F)F)cn1)Nc1ccccc1 | -5% | . | -1% | 1% | . | -1%
Cc1ccc(Cl)cc1NC(=O)CCCn1c(=O)c2cccn2c2ccccc21 | 12µM* | . | . | . | . | .
O=C(Nc1cccc(Cl)c1)O/N=C\c1ccncc1 | ? | . | -1% | 1% | -5% | 0%
N#C/C(=N\Nc1ccc(S(=O)(=O)N2CCCCCC2)cc1)C(N)=S | ? | -23% | -2% | 0% | -2% | -17%
Cc1ccc(C)c(NC(=O)Cn2c(=O)n(CC3CCCO3)c(=O)c3ccccc32)c1 (stereo unspecified) | 1% | 26% | . | . | . | .
CCCCOC(=O)c1ccc(NC(=O)CSc2nc3c(c(=O)[nH]2)CCCC3)cc1 | 5% | . | . | . | . | .
CCn1c(CN2CCCCC2)nc2cc(NC(=O)c3cccc([N+](=O)[O-])c3)ccc21 | -1% | . | . | . | . | .
Cc1cc(NC(=O)c2ccc(Cn3nc(C)c(Br)c3C)o2)no1 | -1% | 20µM* | -4% | 1% | 5% | 5%
CCOC(=O)c1sc(-c2cccs2)nc1C | 17µM* | 17% | 10% | 28% | 0% | 1%
CCCN1CCN(CCNC(=O)Nc2ccc(OC)c(OC)c2)CC1 | 3% | -4% | . | . | . | .
COc1cc(OC)cc(-c2nnc(Nc3nc4c(F)cccc4s3)o2)c1 | ? | 2% | 6% | 5% | 6% | -15%
Cc1ccc(-c2nc(NCc3ccco3)n(C(=O)c3ccco3)n2)cc1 | 3% | . | ? | 3.5µM* | . | ?
CC(=O)c1ccc(OCCCOc2cccc3cccnc23)cc1 | -12% | . | -9% | -2% | . | -7%
Cc1c(CNC2CCC(C)CC2)c(C(=O)O)c(C)n1Cc1ccc(Cl)cc1 (stereo unspecified) | -2% | 7% | . | . | . | .
O=C1/C(=C/N(C(=O)c2ccco2)c2ccc(Cl)cc2)Sc2ccccc21 | 0.13µM* | 14µM* | ? | ? | -16% | ?
Cc1ccc(-n2c(/C=C/c3c(C)n(C)c4ccccc34)nc3ccccc3c2=O)cc1 | -2% | 0% | . | . | . | .
Cc1c(/C=C(\C#N)C(=O)Nc2cccc(Cl)c2)c2ccccc2n1Cc1ccccc1 | 6% | -6% | . | . | . | .
Cc1cccc(-c2noc(-c3ccc4c(c3)OCO4)n2)c1 | -17% | . | -3% | -1% | -5% | 3%
CN(c1ccccc1)S(=O)(=O)c1nnc(NC(=O)COc2ccccc2F)s1 | -1% | . | -6% | -2% | . | -4%
NC(=O)C1CCN(C(=O)c2cc3c(s2)CCCCC3)CC1 | ? | . | ? | 3.5µM* | . | 18%
Cc1ccccc1OCC(=O)N(Cc1nc(-c2ccccc2)no1)C(C)C | -1% | 8% | -3% | 1% | 2% | 0%
Cc1noc(NS(=O)(=O)c2ccc(NC(=O)c3ccc(F)cc3)cc2)c1C | . | . | . | . | . | 6%
SMILES | FLuc modulator | SMN2 splice up | NPC1 promoter act | Rab9 promoter act | Luc counter | ELG1 genotox
COc1cc(Br)cc(/C=N/NC(=O)Cc2ccc(C(F)(F)F)cc2[N+](=O)[O-])c1O | 13% | -97% | -2% | -11% | 2% | 11%
Cc1cc(-c2ccc(C)c(S(=O)(=O)NCc3cccs3)c2)on1 | 0% | . | . | . | . | .
Cc1cccc(N(C)S(=O)(=O)c2nnc(NC(=O)c3cccs3)s2)c1 | 7% | . | . | . | . | .
O=C(O)[C@@H]1[C@@H](C(=O)NCc2cccnc2)[C@@H]2C=C[C@@H]1O2 | . | -16%[9.22 µM] | . | . | 0%[7.66 µM] | .
O=C(COc1ccccc1Cl)Nc1ccc(Cl)cn1 | 0.95µM* | 11µM* | 2.2µM* | 1.4µM* | -3% | 3.2µM*
C=C(C)C1CC=C(C)C(OC(C)=O)C1 (stereo unspecified) | . | -2% | . | . | . | .
Nc1ccc(-c2nc3c(Cl)cc(N)cc3[nH]2)cc1 | 21µM* | -26% | -26% | -13% | -16% | -4%
CC(=O)Nc1ccc2c(c1)OCCO2 | 7% | -7% | -7% | 8% | -2% | -1%
CCCSc1nc2c(cnn2-c2ccccc2)c(=O)n1N | 5.4µM* | . | 4.5µM* | 0.79µM* | . | ?
COc1ccc(NC(=O)Cn2ccn(Cc3ccccc3)c(=O)c2=O)cc1Cl | -6% | . | . | . | . | .
COc1cc2nc(NCc3ccccc3)n3nc(-c4ccccc4)nc3c2cc1OC | 0% | 8% | . | . | . | .
Cc1ccc(S(=O)(=O)N2CCOCC2)cc1C(=O)Nc1ccccc1C(=O)O | -19% | -15% | . | . | . | .
O=C(Nc1nccs1)c1ccc(-c2ccc(F)c(Cl)c2)o1 | 6µM* | . | ? | ? | . | -1%
CN(C)S(=O)(=O)c1ccc(Cl)c(NC(=O)COC(=O)/C=C/c2cnc3ccccc3n2)c1 | 11µM* | . | 1% | 9% | . | 4%
CS(=O)(=O)c1ccc(C(O)C(CO)NC(=O)C(Cl)Cl)cc1 (stereo unspecified) | . | -22% | . | . | -4% | .
CC(=O)Nc1ccc2c(c1)nc1n2CCN(C2CCCCC2)C1 | 24µM* | 13µM* | 3.5µM* | 2µM* | -8% | ?
Cc1c(NC(=O)CSc2nnc3c4ccccc4n(CCc4ccccc4)c3n2)c(=O)n(-c2ccccc2)n1C | 6% | 3.2µM* | -5% | 13% | -3% | -12%
N#Cc1ccccc1NC(=O)CSc1nnc(-c2ccccc2)n1-c1ccccc1 | 1% | -20% | 4% | 2% | -2% | -29%
CC1=CN2C(=N)/C(=C/c3ccco3)C(=O)N=C2S1 | 1.5µM* | 3.5µM* | 2.5µM* | 1.8µM* | -23% | ?
Cc1ccc(Nc2nc(CSc3nnc(-c4ccncc4)n3C)cs2)cc1 | 0.6µM* | . | 3.2µM* | 1.3µM* | . | ?
O=C(O)CC(CC(=O)Nc1ccc(-n2ccc(C(F)(F)F)n2)cc1)c1ccccc1 (stereo unspecified) | 3% | . | 2% | -3% | . | 3%
COc1ccc2cc(-c3cc(C(=O)OCC(=O)NC4CCS(=O)(=O)C4)c4ccccc4n3)ccc2c1 (stereo unspecified) | 0.48µM* | 1.1µM* | 0.63µM* | 0.5µM* | -21% | ?
COC(=O)c1sccc1NC(=O)c1cccs1 | 6% | . | -4% | 1% | . | 2%
Cc1nc(/N=C(\N)Nc2ccccc2)nc2ccccc12 | 12µM* | 24% | ? | 25% | -5% | 3%
Cc1ccc2nc(NC(=O)CN3C(=O)NC4(CCCCC4)C3=O)sc2c1 | 5.4µM* | . | 1% | 12% | . | -2%
NCCSCc1ccccc1Cl | . | -28%[9.22 µM] | . | . | -3%[7.66 µM] | .
COc1ccc(-c2cnc(C)o2)cc1S(=O)(=O)Nc1ccc(C)c(N(C)C)c1 | -3% | . | . | . | . | .
CCc1ccc(NC(=O)c2ccc3nc(N)sc3c2)cc1 | 12µM* | ? | ? | ? | -5% | ?
